Measurements reported in PubChem BioAssay (Tox21).
Inconclusive results are not listed. Unmarked numbers belong to inactive results. Activity calls are given as the source filed them. Calls follow the shape of the full dose curve.

Target: Peroxisome proliferator-activated receptor gamma (Homo sapiens) (UniProt P37231)
Test: qHTS assay to identify small molecule antagonists of the peroxisome proliferator-activated receptor gamma (PPARg) signaling pathway (AID 743191); also: nearly all actives have a fitted effect of over 30% in size
Conditions: HEK293H PPARg-UAS-bla, beta-lactamase ratio, antagonist, 17 h; series mostly up to 62.6 µM; ratio activity, negative = inhibition: at the top concentration
From the text: U.S. Tox21 Program National Center for Advancing Translational Sciences [NCATS] NIH Chemical Genomics Center [NCGC] U.S. Environmental Protection Agency [EPA] National Institutes of Environmental Health Sciences [NIEHS] National Toxicology Program [NTP] U.S. Food and Drug Administration [FDA] Tox21 Assay Overview: The peroxisome proliferator-activated receptors (PPARs) are lipid-activated transcription factors of the nuclear receptor superfamily with three distinct subtypes namely PPAR alpha, PPAR delta (also called PPAR beta) and PPAR gamma (PPARg). All these subtypes heterodimerize with Retinoid X receptor (RXR) and these heterodimers regulate transcription of various genes. PPAR-gamma receptor (glitazone receptor) is involved in the regulation of glucose and lipid metabolism. To identify the compounds that inhibit PPAR-gamma signaling, GeneBLAzer PPAR gamma UAS-bla HEK293H cell line (Invitrogen, Carlsbad, CA, USA) containing a beta-lactamase reporter gene under control of an Upstream Activator Sequence (UAS) was used to screen the Tox21 compound library.
Tox21 Assay Protocol Summary: PPARg-bla cells were dispensed at 3000 cells/6uL/well in 1536-well black wall/clear bottom plates using a Multidrop Combi (Thermo Fisher Scientific, Waltham, MA) dispenser. After the assay plates were incubated at 37C and 5% CO2 for 5 h, 23 nL of compounds dissolved in DMSO, positive controls or DMSO only was transferred to the assay plate by a Pintool station (Kalypsys, San Diego, CA). The assay plates were incubated at 37C for 17 h. After 1 uL of LiveBLAzerTM B/G FRET substrate was added using a Bioraptr Flying Reagent Dispenser (FRD) workstation (Beckman Coulter, Indianapolis, IN, USA), the plates were incubated at room temperature for 1 h, and fluorescence intensity was measured by an Envision plate reader (PerkinElmer, Shelton, CT).
% is scaled to controls: 0 for no effect and ±100 for the full control effect; potency is read from the fitted curve at half-maximal effect.

Peroxisome proliferator-activated receptor gamma (Homo sapiens), sequence (P37231 whole entry, looked up): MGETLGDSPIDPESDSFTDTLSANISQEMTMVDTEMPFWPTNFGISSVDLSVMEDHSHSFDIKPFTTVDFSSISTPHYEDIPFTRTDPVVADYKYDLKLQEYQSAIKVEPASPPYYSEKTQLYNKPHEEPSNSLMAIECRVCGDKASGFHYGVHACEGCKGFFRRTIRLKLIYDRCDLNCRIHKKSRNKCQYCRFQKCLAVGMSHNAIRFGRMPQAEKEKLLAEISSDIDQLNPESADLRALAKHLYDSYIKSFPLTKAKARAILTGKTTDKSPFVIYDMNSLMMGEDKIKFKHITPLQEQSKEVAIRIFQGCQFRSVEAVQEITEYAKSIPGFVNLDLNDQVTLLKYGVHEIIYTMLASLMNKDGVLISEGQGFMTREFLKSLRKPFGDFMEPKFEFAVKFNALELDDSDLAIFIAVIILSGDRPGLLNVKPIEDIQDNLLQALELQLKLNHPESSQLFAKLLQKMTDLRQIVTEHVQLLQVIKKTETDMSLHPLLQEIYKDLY

SMILES	ratio activity, negative = inhibition	Potency
CC(C)C#N	9.94%	
CC(Oc1ccc(Cl)cc1Cl)C(=O)O (stereo not given)	4.87%	
OC(O)C(Cl)(Cl)Cl		inactive
COC(=O)NS(=O)(=O)c1ccc(N)cc1	-1.2%	
CN(C)CCO	-7.51% [at 81.1 µM]	
CCC[N+](=O)[O-]		inactive
COCCl		inactive
NCCc1ccc(O)cc1	-0.724%	
O=NN1CCCC1	2.92%	
Cc1ccc(N)cc1N		inactive
COC(=O)c1ccccc1N		inactive
O=[N+]([O-])c1ccc(Oc2ccc(Cl)cc2Cl)cc1	10.6%	
O=[N+]([O-])c1ccc([As](=O)(O)O)cc1		inactive
CCN(CC)c1ccccc1		inactive
O=S(=O)(c1ccc(O)cc1)c1ccc(O)cc1	1.34% [at 81.1 µM]	
ClCc1cccnc1		inactive
CCC[CH2][Sn]([Cl])([Cl])[Cl]	-4.21% [at 81.1 µM]	
COC(=O)NC(=S)Nc1ccccc1NC(=S)NC(=O)OC	1.31%	
Clc1ccc(Cl)cc1	9.85%	
Nc1ccc(Oc2ccc(N)cc2)cc1		inactive

SMILES	ratio activity, negative = inhibition	Potency
Cc1cc(-c2cc(C)c(N)c(C)c2)cc(C)c1N	0.105%	
ClCCBr		inactive
[N-]=[N+]=[N-]		inactive
C#CCN(C)[C@H](C)Cc1ccccc1	8.87%	
CCc1cccc(C)c1N(C(=O)CCl)C(C)COC (stereo not given)		21.9 µM (active)
CC1C=[C-]C=C1.[C-]#[O+].[C-]#[O+].[C-]#[O+].[Mn]	-5.06%	
O=C1CCCN1	6.35% [at 81.1 µM]	
CCCN(CCC)c1c([N+](=O)[O-])cc(C(F)(F)F)cc1[N+](=O)[O-]	15.4%	
O=c1n(Cl)c(=O)n(Cl)c(=O)n1Cl	20%	
CN(N=O)c1ccccc1	17.8% [at 81.1 µM]	
Cc1[nH]c(=O)n(C(C)(C)C)c(=O)c1Cl	-1.14%	
CC(C)N1C(=O)c2ccccc2NS1(=O)=O	13%	
CCCCCOC(=O)c1ccccc1C(=O)OCCCCC	6.71%	
CCC12COCN1COC2		inactive
CCOC(=O)c1ccccc1C(=O)OCC		inactive
CCOP(OCC)OCC	-14.8% [at 81.1 µM]	
O=c1[nH]c(=O)[nH]c(=O)[nH]1		inactive
Oc1ccccc1Cl		inactive
CCNc1nc(NC(C)C)nc(SC)n1	-6.88%	
COC(=O)c1ccccc1C(=O)OC		inactive
